In ChEMBL document CHEMBL3988442, “University of Dundee, Small-Polar-MMV Screening Library” (2021):
About 1,200 (3.2%) of roughly 38,000 compounds showed an effect of 50% or more. The median lay at about -58%. The sample holds strong results, similar compounds and a random draw of the others, so the mix is not that of the screen.

The compounds below were run on Plasmodium falciparum (assay: Calibr Malaria Delayed Death Assay SOP). Settings: concentration 4.99e-06 (unit not given; other assays of the set use mol/L).
Assay type: functional, organism-based
Set-up: scale not given: in the data most compounds retested in dose-response had high values
For O=C(CNCC1(O)CCCN(Cc2cccc(F)c2F)C1=O)NC1CC1 (configuration not stated), the “Percent Effect” value was -101.8%. In the case of CC(C)c1ncc(C(=O)N2CCOCC2CC(=O)c2ccco2)s1 (configuration not stated), the “Percent Effect” value is reported as -45.87%. In the case of O=C(O)C(F)(F)F.O=C(O)C(F)(F)F.c1cncc(-c2ncnc3c2CCN(Cc2ccsc2)CC3)c1, the “Percent Effect” value is reported as -128.4%. With Cc1n[nH]cc1C(=O)N1CCCC(c2cccc(-n3ccnc3)n2)C1 (configuration not stated) the “Percent Effect” value was -34.99%. With Cn1cc(C2(C)CN(Cc3ccc(Cl)c(F)c3)CCO2)cn1 (configuration not stated) the “Percent Effect” value was -40.79%. In the case of CC1CCCN(CCCNC(=O)Cc2csc(-c3ccoc3)n2)C1 (configuration not stated), the “Percent Effect” value is reported as 9.027%. Cc1ccc(CNCCC(O)(c2nccn2C)C(F)(F)F)o1 (configuration not stated) was tested, and the “Percent Effect” value was 72.37%. With Cc1csc(CNC(=O)N2CCN(Cc3ccco3)CC2)n1 the “Percent Effect” value was -96.64%. In the case of Cc1ccc2c(c1)C(NC1CC1)CC21CCNCC1.Cl (configuration not stated), the “Percent Effect” value is reported as 82.38%. In the case of Cn1cc(CN2C[C@H]3CCC[C@@]3(COCC3CC3)C2)cn1.O=C(O)C(F)(F)F, the “Percent Effect” value is reported as 51.84%. CC(C)n1ccnc1C1CCN(C(=O)c2ccccc2)CC1 was tested, and the “Percent Effect” value was -13.68%. In the case of CN(Cc1ccc([S+](C)[O-])cc1)c1cncc(Br)c1 (configuration not stated), the “Percent Effect” value is reported as -68.65%. Fc1ccc(C2(NCc3ccccc3)CCOCC2)cc1 was tested, and the “Percent Effect” value was 62.64%. For Cc1cc(C2CCCN(Cc3nnc(Cc4ccccc4)o3)C2)n[nH]1 (configuration not stated), the “Percent Effect” value was -117.5%. With NC(=O)CN(CC(=O)NCc1cccc(Cl)c1)C1CCCC1 the “Percent Effect” value was -61.22%. In the case of Cc1noc(C)c1CN1CCO[C@H]2CN(Cc3cnn(C)c3)C[C@H]21.O=C(O)C(F)(F)F.O=C(O)C(F)(F)F, the “Percent Effect” value is reported as 11.54%. For Cc1cnn(CC2CN(Cc3nnc(C4CC4)n3C)CCO2)c1 (configuration not stated), the “Percent Effect” value was -158.8%. With c1ccc(-c2nc(CNC3CCc4ncnn4C3)no2)cc1 (configuration not stated) the “Percent Effect” value was -138.7%. CCCNC(=O)CCC(=O)n1nc(C)c2ccccc21 was tested, and the “Percent Effect” value was -0.03666%. CCC(NC1CCN(S(C)(=O)=O)CC1)c1cccs1 (configuration not stated) was tested, and the “Percent Effect” value was -138.1%. CSC1(CNC(=O)NC(C)c2ccc(F)cc2)CCOCC1 (configuration not stated) was tested, and the “Percent Effect” value was -168.4%. For CCN1CCC2(CC1)CC(COC)N(Cc1csc(C)n1)C2.O=C(O)C(F)(F)F.O=C(O)C(F)(F)F (configuration not stated), the “Percent Effect” value was -25.47%. CC(C)c1cc(NC(=O)c2ccncc2)[nH]n1 was tested, and the “Percent Effect” value was -141%. In the case of COCC[C@]1(O)CCN(Cc2nc(C(C)C)cs2)C[C@H]1C, the “Percent Effect” value is reported as -100.7%. For Cc1nccn1CCCn1c(=O)cnc2ccccc21, the “Percent Effect” value was -30.97%. For Cc1cncc(C2CCCN(C(=O)c3cn(C)nc3C)C2)n1 (configuration not stated), the “Percent Effect” value was -35.12%. In the case of COc1cccc(CC(=O)N2CCCSCC2CN2CCCC2)c1 (configuration not stated), the “Percent Effect” value is reported as 54.27%. With CC(C)c1nn(C)c(N(C)C)c1CNC1CCOc2ccccc21 (configuration not stated) the “Percent Effect” value was -13.52%. In the case of O=C(Cc1cccnc1)NCCSc1ccccc1F, the “Percent Effect” value is reported as -31.8%. CC(=O)N1CCC2(CCN(C(=O)c3ccc(F)c(C(F)(F)F)c3)CC2)C1 was tested, and the “Percent Effect” value was -64.74%. CCc1ccc(CN2C[C@@H]3OCCN(c4ccnc(N(C)C)n4)[C@@H]3C2)o1.O=C(O)C(F)(F)F was tested, and the “Percent Effect” value was 5.976%. In the case of COCC1c2c(cnn2C)CCN1C(=O)c1cscn1.O=C(O)C(F)(F)F (configuration not stated), the “Percent Effect” value is reported as -119.3%. For CC(=O)c1c(C)nn(CC(=O)Nc2ccc(F)cc2)c1C, the “Percent Effect” value was -45.58%. For Cc1cc(CN2CCN(Cc3ccc(C#N)cc3F)CC2)no1, the “Percent Effect” value was -21.87%. For CSc1ccc(-c2nc(CN3CCNCC3C)c(C)o2)cc1 (configuration not stated), the “Percent Effect” value was 34.18%. For O=C1CC(NCc2cccc(O)c2)CN1CCc1cccc(Cl)c1 (configuration not stated), the “Percent Effect” value was -115.5%. For O=C1CC2(CCN(Cc3ccsc3)C2)CN1c1ccc2c(c1)OCO2 (configuration not stated), the “Percent Effect” value was -25.08%. With Cc1nc(C2CCCNC2)cc(N(C)CCc2ccccc2)n1 (configuration not stated) the “Percent Effect” value was 52.76%. With CC(C)(O)CSCCNC(=O)c1ccc(F)cc1Cl the “Percent Effect” value was -61.07%. With Cl.O=C1CC2(CCCNC2)C(=O)N1Cc1ccccc1 (configuration not stated) the “Percent Effect” value was -18.54%. With CCN(CC)S(=O)(=O)c1ccc(C(=O)NC(C)(C)C)cc1 the “Percent Effect” value was -100.9%. For Cc1ncsc1CNC(=O)NCC1(c2ccc3c(c2)OCO3)CC1, the “Percent Effect” value was -37.92%. Cc1ccc(-c2nc(CN3CCn4c(nnc4C4CC4)C3)co2)c(C)c1 was tested, and the “Percent Effect” value was -40.53%. With Cc1nc(CN2CC[C@H](OCC3CC3)[C@@H]2Cc2cccnc2)cs1.O=C(O)C(F)(F)F.O=C(O)C(F)(F)F the “Percent Effect” value was 60.39%. With CCc1noc(C)c1C(=O)NCc1cc[nH]n1 the “Percent Effect” value was -11.39%. For CN(C)CCN(C)S(=O)(=O)Cc1ccc(Br)cc1, the “Percent Effect” value was 62.66%. For Cc1nc(-c2cccnc2)ncc1C(=O)N1CCCC(N(C)C)CC1 (configuration not stated), the “Percent Effect” value was -60.09%. For CCN(CC)C(=O)COc1ccnc2cc(OC)ccc12, the “Percent Effect” value was -91.77%. For COCCN1CCC(NCc2cccnc2)C1 (configuration not stated), the “Percent Effect” value was -54.93%. With CCCn1c(N2CCCC(C)C2)nc2c(C)nn(C)c2c1=O (configuration not stated) the “Percent Effect” value was -32.41%. CN(Cc1ccccc1)c1ncccc1CNC1CCC1 was tested, and the “Percent Effect” value was 69.98%. In the case of Cc1cc(C(F)(F)F)nc(CCNC(C)Cn2nc(C)cc2C)n1 (configuration not stated), the “Percent Effect” value is reported as 25.86%. In the case of Cn1cc(-c2nc(CN3CCN(CCO)CC3)cs2)cn1, the “Percent Effect” value is reported as -64.62%. For Cc1ccccc1C(NC(=O)NCC1(CO)CC1)C1CC1 (configuration not stated), the “Percent Effect” value was -98.91%. Fc1cccc(-n2ccc(CN3CCCCC3Cn3cncn3)n2)c1 (configuration not stated) was tested, and the “Percent Effect” value was -49.02%. For COc1ccc(C(CC(=O)O)NC(=O)CCc2cccs2)cc1OC (configuration not stated), the “Percent Effect” value was -100.1%. For Cc1cnccc1-c1cc(NCCO)nc2[nH]ccc12, the “Percent Effect” value was -75.39%. In the case of OC(CNc1nc(C2CCCC2)nc2c1CCNCC2)C(F)(F)F (configuration not stated), the “Percent Effect” value is reported as 63.72%. In the case of CN(Cc1cccnc1)CC1CC12CCN(c1nncs1)CC2.O=C(O)C(F)(F)F.O=C(O)C(F)(F)F.O=C(O)C(F)(F)F (configuration not stated), the “Percent Effect” value is reported as -14.98%. CSCc1cc(F)ccc1CNCc1ncc[nH]1 was tested, and the “Percent Effect” value was -2.338%. With CN(Cc1cccc(F)c1)C1CCN(CCc2ccccn2)CC1 the “Percent Effect” value was -78.69%. For O=C1N(Cc2cccc(F)c2F)CCCC1(O)CNC1CCCC1 (configuration not stated), the “Percent Effect” value was 59.35%. With COc1cc(C)ccc1OCCN1CC[C@@]2(O)CCNC[C@H]2C1 the “Percent Effect” value was -90.26%. With COCCN(Cc1sccc1C)C(=O)C1CCCN(C(N)=O)C1 (configuration not stated) the “Percent Effect” value was -77.34%. In the case of CCc1nnc2n1CCN(Cc1nc3c(F)cccc3[nH]1)C2, the “Percent Effect” value is reported as -34.12%. With Cn1cnc(S(=O)(=O)NCCCN2CCCCCC2)c1Cl the “Percent Effect” value was -99.75%. Cc1[nH]ncc1C(=O)N1CCCC1c1noc(C2CC2)n1 (configuration not stated) was tested, and the “Percent Effect” value was -58.86%. For CC(C)OCCCNC(=O)c1cccnc1N1CCOCC1, the “Percent Effect” value was -113.7%. For O=C(Nc1cccnc1)C1Cc2nc(-c3ccsc3)sc2N1CC1CC1.O=C(O)C(F)(F)F (configuration not stated), the “Percent Effect” value was -160.3%. With CCN(CC)CCCNCC1CCOC(C)(C)C1 (configuration not stated) the “Percent Effect” value was -55.61%. CC(C)c1nc(CN(C)CC2CCN(CCO)CC2)no1 was tested, and the “Percent Effect” value was -37.31%. CCc1cnc(N)nc1NC(C)c1ccc(C)c(C)c1 (configuration not stated) was tested, and the “Percent Effect” value was 72.97%.
